# Experimental data taken from PubChem BioAssay AID651658 (Broad Institute, 2012).
# Several values for one entry are separate records, joined by “and”; a condition that tells them apart may be missing. Equal values may be shown once. The whole screen tested about 340,000 compounds, of which about 5,100 (1.5%) were called active.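 How the source made its calls: active means mean Tm shift, scaled 0 neutral to 100 positive control, at about 1.3% or above, every replicate too (limit read from the data); inconclusive means no clear call, values can overlap the other calls; inactive means the rest.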 The full list was thinned out, with actives kept by preference.
# Biological target: Fibroblast growth factor 22 (Homo sapiens) (UniProt Q9HCT0)
# Experiment: FGF22 ligand-induced thermal stabilization – biophysical, thermal shift, single point, FGF22 synaptogenesis inhibitor project, primary screen (AID 651658)
# Conditions: recombinant FGF22 thermal shift, SYPRO orange fluorescence; at 9.99 µM; stronger effect = higher value; percent of sucrose octasulfate shift, DMSO zero
# Chain of Fibroblast growth factor 22 (Homo sapiens) (Q9HCT0 whole entry, looked up): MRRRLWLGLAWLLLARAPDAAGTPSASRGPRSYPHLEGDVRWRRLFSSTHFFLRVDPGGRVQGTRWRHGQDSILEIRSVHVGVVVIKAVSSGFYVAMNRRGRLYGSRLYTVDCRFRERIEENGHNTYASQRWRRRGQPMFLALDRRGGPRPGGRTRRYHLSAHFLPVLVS
row,Structure (SMILES),"activity (Tm shift, normalised)"
1,O=C(NCCc1ccc(F)cc1)c1n[nH]c2ccccc12,43.3% (active)
2,N#CCC(=O)NC(=O)NCC1CC1,45.2% (active)
3,CN(C)C(=O)c1ccc(-c2ccc([C@@H]3[C@H](C#N)N(C(=O)C4CC4)[C@H]3CO)cc2)cc1,0.09% (inactive)
4,CCSc1nc2sc3c(c2c(=O)[nH]1)CC(C)(C)OC3,-0.053% (inactive)
5,CN(c1ccccc1)S(=O)(=O)c1cc(C(=O)OCC(=O)N2CCN(C(=O)c3ccco3)CC2)ccc1Cl,43.1% (active)
6,COc1ccc(NC(=O)N(C)C[C@H]2Oc3cc(-c4ccncc4)ccc3S(=O)(=O)N([C@@H](C)CO)C[C@H]2C)cc1,-0.124% (inactive)
7,CCc1nnc(NC(=O)c2cccc(S(=O)(=O)N(C)c3ccc(OC)cc3)c2)s1,0.249% (inactive)
8,CC1(C)CC(=O)C(CC(=O)N2CCC(Cc3ccccc3)CC2)C(=O)C1,41.9% (inactive)
9,O=C(CSc1ccccc1)Nc1ccc(C(=O)Nc2cccc(O)c2)cc1,42.3% (inactive)
10,Cc1ccc(S(=O)(=O)Nc2ccc3c(c2)C(=O)N([C@H](C)CO)C[C@H](C)[C@@H](CN(C)C(=O)NC(C)C)OCCCC[C@@H](C)O3)cc1,0.879% (inactive)
11,O=C(N[C@H]1CC[C@@H](CCNS(=O)(=O)c2ccc(F)cc2)O[C@@H]1CO)c1ccccn1,0.123% (inactive)
12,Cc1ccc(S(=O)(=O)N(C)C[C@@H]2Oc3cc(C4=CCCC4)ccc3S(=O)(=O)N([C@@H](C)CO)C[C@@H]2C)cc1,1.23% (active)
13,C[C@H]1CN([C@@H](C)CO)S(=O)(=O)c2ccc(-c3cccnc3)cc2O[C@H]1CN(C)C(=O)C1CCCCC1,0.041% (inactive)
14,Cc1cc(C(=O)COC(=O)C2CC2)c(C)n1-c1ccc(F)cc1,0.711% (inactive)
15,O=C(c1cccnc1)N1CCCCN2[C@@H](CO)[C@H](c3ccc(C#Cc4ccccc4)cc3)[C@@H]2C1,-0.469% (inactive)
16,Cc1ccc(S(=O)(=O)NCCC(=O)Nc2ccc(C)c(Cl)c2)cc1C,1.75% (active)
17,Cc1cc(NC(=O)CCC(=O)N(CC(=O)NCC2CCCO2)c2ccccc2)no1 (configuration not stated),0.811% (inactive)
18,CSc1ccc(/C=N/N2CCN(Cc3ccccc3Cl)CC2)cc1,43.3% (active)
19,O=C(COC(=O)Cn1cnc2ccccc21)Nc1cccc2c1C(=O)c1ccccc1C2=O,0.059% (inactive)
20,CCc1cccc(NC(=O)O[C@H]2[C@H](OC(=O)Nc3ccccc3-c3ccccc3)[C@H](OC(=O)Nc3ccccc3-c3ccccc3)[C@@H](OC)O[C@@H]2CO)c1,-0.082% (inactive)
21,C[C@H](CO)N1C[C@H](C)[C@H](CN(C)C(=O)C2CC2)OCc2ccccc2-c2ccccc2C1=O,0.103% (inactive)
22,CCN1CCN(C(=O)CCN2C(=O)c3ccccc3C2=O)CC1,44.1% (active)
23,O=C(Nc1ccc(Cl)cc1)Nc1ccc(Oc2cccnc2)nc1,0.04% (inactive)
24,O=C(NN=C1CCC(=NNC(=O)c2cccnc2)CC1)c1cccnc1,-0.314% (inactive)
25,CC(C)=CCc1ccc(O)c(=O)cc1C(C)C,43.3% (active)
26,O=C(NCC1CCCO1)/C(=C/c1ccc(Cl)cc1)NC(=O)c1ccccc1 (configuration not stated),-0.33% (inactive)

row,Structure (SMILES),"activity (Tm shift, normalised)"
1,COc1ccc2c3c([nH]c2c1)[C@@H](CO)N(C(=O)Nc1cccc(F)c1)CC31CCN(S(=O)(=O)c2ccccc2)CC1,-0.126% (inactive)
2,COC(=O)C1=C(N)Oc2cc(C)[nH]c(=O)c2C1c1ccc(Cl)cc1 (configuration not stated),-0.032% (inactive)
3,C[C@H]1CN([C@@H](C)CO)S(=O)(=O)c2ccc(C#Cc3ccncc3)cc2O[C@@H]1CN(C)C(=O)Nc1ccc2c(c1)OCO2,0.074% (inactive)
4,COc1ccccc1NC(=O)N1C[C@@H](O)COC[C@H]2O[C@@H](CC(=O)NCc3ccccc3)CC[C@@H]21,-0.018% (inactive)
5,O=C(N[C@@H]1CC[C@@H](CCNS(=O)(=O)c2ccccc2Cl)O[C@@H]1CO)c1ccccc1,-0.098% (inactive)
6,CC(C)N1C(=O)[C@@]2(Cc3ccccc31)c1ccccc1C(=O)N(C1CCCCC1)[C@H]2c1ccc(CO)cc1,-0.066% (inactive)
7,CCN(C(=O)CSc1nc2ccccc2n1CC)C1CCS(=O)(=O)C1 (configuration not stated),0.234% (inactive)
8,CN(C)C(=O)c1ccc(-c2ccc([C@@H]3[C@@H](CO)N4CCCCN(CC5CC5)C[C@H]34)cc2)cc1,-0.109% (inactive)
9,COc1cccc(NCCC(=O)c2cccc([N+](=O)[O-])c2)c1,43.4% (active)
10,COc1cccc(NC(=O)C/C(C)=N/NC(=O)C2CCCCC2)c1,-0.252% (inactive)
11,Cc1ccc(NNC(=O)c2cccs2)cc1Cl,-0.036% (inactive)
12,O=C(Nc1cccc(Cl)c1)c1cc([N+](=O)[O-])ccc1N1CCN(CCO)CC1,0.039% (inactive)
13,CCc1nnc(NS(=O)(=O)c2ccc(NC(=S)NC(=O)/C=C/c3cccs3)cc2)s1,43.7% (active)
14,COc1ccc2c3c(n(C)c2c1)[C@@H](CO)N(C(=O)C1CC1)CC31CN(C(=O)C2CCOCC2)C1,-0.006% (inactive)
15,CN1CCN(C(=O)c2ccc(-c3ccc(Br)cc3)o2)CC1,-0.078% (inactive)
16,COc1cccc(C(=O)CC(=O)C(=O)Nc2ccc([N+](=O)[O-])cc2C)c1,-0.246% (inactive)
17,COc1ccc(C2NC(=O)N(C)C(C)=C2[N+](=O)[O-])cc1 (configuration not stated),0.013% (inactive)
18,CCC1([N+](=O)[O-])COC(c2ccc(C)cc2)OC1 (configuration not stated),43.3% (active)
19,COc1ccc2c3c(n(C)c2c1)[C@@H](CO)N(C(=O)Nc1ccccc1F)CC31CCN(C(=O)c2ccccc2F)CC1,-0.032% (inactive)
20,C[C@@H]1CN([C@H](C)CO)C(=O)Cc2cc(NS(=O)(=O)c3cccs3)ccc2O[C@@H]1CN(C)C(=O)Nc1ccc(F)cc1,0.051% (inactive)
21,COc1cccc(-c2ccc([C@@H]3[C@@H](C#N)N(C(=O)c4ccccn4)[C@H]3CO)cc2)c1,-0.024% (inactive)
22,CC[N+]1(CC)CC2=Cc3ccccc3CC2C1 (configuration not stated),43.3% (active)
23,COc1cccc(NC(=O)c2nn(-c3ccc(OC)cc3OC)c(=O)c3ccccc23)c1,43.4% (active)
24,C[C@@H]1CN([C@H](C)CO)C(=O)c2cc(NC(=O)Cc3ccccc3)ccc2O[C@@H](C)CCCCO[C@@H]1CN(C)Cc1ccncc1,-0.393% (inactive)
25,CCCNC(=O)C[C@@H]1CC[C@@H]2[C@H](COc3ccc(NC(=O)c4cc(F)cc(F)c4)cc3C(=O)N2C)O1,0.224% (inactive)
26,C[C@@H]1CCCCO[C@@H](CN(C)Cc2ccc(C(=O)O)cc2)[C@H](C)CN([C@H](C)CO)C(=O)c2cc(NS(=O)(=O)c3cccs3)ccc2O1,-0.274% (inactive)

row,Structure (SMILES),"activity (Tm shift, normalised)"
1,CCC(=O)Nc1ccc2c(c1)OC[C@H](C)N(C(=O)Cc1cccnc1)C[C@@H](C)[C@@H](OC)CN(C)C2=O,-0.218% (inactive)
2,CN(c1ccccc1)S(=O)(=O)c1ccc(C(=O)N2CCN(c3ccccc3Cl)CC2)cc1,-0.343% (inactive)
3,CCn1ccnc1CN(C)C(=O)c1ccc2nc(Cc3ccc(OC)cc3)oc2c1,1.62% (active)
4,CC1CN(C(=S)Nc2ccc(Br)cc2Cl)CC(C)O1 (configuration not stated),0.064% (inactive)
5,CC1CCCN(CC(O)COc2ccc3c(c2)OCO3)C1 (configuration not stated),0.154% (inactive)
6,CSc1ccccc1NC(=O)CN(C)CC(=O)Nc1cccc(Br)c1,-0.022% (inactive)
7,O=C(C[C@H]1C[C@H]2c3cc(NC(=O)Nc4ccccc4F)ccc3O[C@H]2[C@H](CO)O1)NCc1ccccn1,0.07% (inactive)
8,Cn1c(SCC(=O)Nc2nccs2)nnc1-c1cccnc1,-0.089% (inactive)
9,COc1ccc(Cn2c(-c3ccc(Cl)cc3)c[n+]3ccccc23)cc1,44% (active)
10,COc1ccc(S(=O)(=O)N[C@H]2CC[C@H](CCn3cc(C(C)C)nn3)O[C@@H]2CO)cc1,0.529% (inactive)
11,COC(=O)C1=C(C)N(C)C(=S)NC1c1ccccc1 (configuration not stated),0.104% (inactive)
12,Cn1c(CCN2CCN(c3ccccn3)CC2)nc2cc(NS(=O)(=O)c3ccc(F)cc3)ccc21,-0.195% (inactive)
13,O=C(C[C@H]1C=C[C@H](NC(=O)CC2CC2)[C@H](CO)O1)NCc1ccc(Cl)cc1,-0.113% (inactive)
14,C/C=C/c1ccccc1[C@@H]1[C@@H](CO)N(C(=O)CN2CCOCC2)[C@H]1C#N,-0.302% (inactive)
15,Cc1ccc(NC(=O)CSc2nc(CSc3ccc(C)cc3)cc(=O)[nH]2)cc1,44% (active)
16,COc1cc(C(=O)NCC2(c3ccccc3)CCCC2)ccc1OC(C)C,-0.207% (inactive)
17,O=C(Nc1nnc(-c2ccc(F)cc2)s1)c1c(F)cccc1Cl,0.279% (inactive)
18,O=C(NCC1CC1)[C@@H]1[C@@H](CO)[C@@H]2Cn3c(ccc(-c4ccccc4)c3=O)[C@H]1N2C(=O)C1CC1,0.292% (inactive)
19,C[C@@H]1CCCCO[C@@H](CN(C)C(=O)C2CCCCC2)[C@H](C)CN([C@H](C)CO)C(=O)c2cc(NC(=O)c3ccccc3)ccc2O1,-0.449% (inactive)
20,N#C[C@@H]1[C@@H](c2ccc(-c3cccnc3)cc2)[C@H](CO)N1C(=O)Nc1ccc(F)cc1,0.238% (inactive)
21,O=C(Cc1ccncc1)NCC[C@H]1CC[C@@H](NC(=O)Nc2ccc(Cl)cc2)[C@@H](CO)O1,-0.005% (inactive)
22,C[C@@H]1CN([C@H](C)CO)C(=O)Cc2cc(NC(=O)NC3CCCCC3)ccc2O[C@H]1CN(C)S(C)(=O)=O,-0.091% (inactive) and -0.115% (inactive)
23,O=S(=O)(c1cccs1)N1CCCc2nc(-c3ccc(Br)cc3)ccc21,0.061% (inactive)
24,CCC(=O)N(C)C[C@H]1Oc2ncc(C#CC(C)C)cc2C(=O)N([C@@H](C)CO)C[C@H]1C,0.017% (inactive)
25,O=C(OCC(=O)N1CCN(C(=O)c2ccco2)CC1)c1ccc(Cl)c(Cl)c1,-0.203% (inactive)
